An excerpt weighted towards active compounds, which were near 5.4% of everything screened.
AHR act: AHR activators, primary screen, cell-based, luminescence, luciferase reporter, human | Aryl hydrocarbon receptor (Homo sapiens), P35869 | actives 2.5% (n = 320,000) | AHR-responsive luciferase reporter cells | activation, % at 5 µM; in the data active = activation above about 47%;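 also: 0% = vehicle wells and 100% = reference agonist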
HSF1 inhib: HSF1 inhibitors in luciferase reporter cells, primary screen, cell-based, NIH3T3, luminescence. NIH3T3-HGL HSE-luciferase, MG132-induced, luminescence 8 h; stronger effect = lower value. actives 0.77% (n = 300,000). activity change, negative = inhibition, % at 7.5 µM (by protocol). AID 2098, 2009;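 active = more than half of replicate wells show activity change below -50%, luminescence cut by over half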;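 also: luciferase reports HSF-1 transcriptional activity via heat shock element; 0% = median of DMSO wells and -100% = zero luminescence signal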
GAA850 FXN act: FXN promoter activators, primary screen, cell-based, luciferase luminescence, HEK293 lucGAA850; actives 0.56% (n = 360,000); HEK293 lucGAA850 FXN promoter luciferase reporter, 24 h; percent of 10 µM SAHA response; activation, % at 6 µM;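 active = activation above the average of all compounds screened plus 3 SD, cutoff fixed separately per campaign, cut at about 7.5% in these data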;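 also: 0% = DMSO wells and 100% = 10 µM SAHA wells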
NR0B1 inh: DAX1 (NR0B1) inhibitors, primary screen, cell-based, HEK293, Gal4-DAX1, luciferase luminescence; Nuclear receptor subfamily 0 group B member 1 (Homo sapiens), P51843; HEK293 Gal4-DAX1 luciferase reporter; inhibition, % at 6.75 µM; actives 0.99% (n = 340,000);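 active = inhibition above the mean over all tested compounds plus 3 SD, cut at about 4.2% in these data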;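 also: 0% = DAX1-transfected cells with DMSO and 100% = empty-vector control cells with DMSO; inhibition shows as a rise in luminescence from relieved DAX1 repression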
HSF-1 act: HSF-1 activators, primary screen, NIH3T3-HGL cells, MG132 stress, luminescence, single point | NIH3T3-HGL HSF-1 luciferase reporter, 8 h; 100% = twice DMSO control signal | activation, % at 9 µM | actives 1.7% (n = 300,000) | AID 504408, 2011;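 active = mean replicate activation of at least 50% with a set share of replicates each reaching 50%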;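 also: 0% = median of the neutral control wells and 100% = twice that signal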
An asterisk follows results filed as active; x = not tested or not shown.

SMILES | AHR act | HSF1 inhib | GAA850 FXN act | NR0B1 inh | HSF-1 act
O=C(Nc1ccc(Cl)c(Cl)c1)c1ccc2c(c1)OCO2 | 34 | 64 | 0 | 2 | 88*
Cc1cc(C)cc(Cn2c3ccc(NC(=O)NCc4ccc(F)cc4)cc3c(=O)n2C)c1 | x | x | -1 | x | x
CCCOc1ccc(C(=O)NC(=S)Nc2nc3ccccc3s2)cc1 | 82* | -20 | 7 | 1 | -22
Clc1ccccc1-c1nnc(-c2ccc3c(c2)OCO3)o1 | -4 | 62 | 5 | 3 | 95*
Cc1[nH]c2ccccc2c1N=Nc1ccc(F)cc1 | 67* | 4 | 3 | -1 | -1
O=C(c1ccc(Br)cc1)N1CCCc2ccccc21 | 1 | 3 | 2 | 0 | 1
CCOC(=O)C1=C(c2ccccc2)NC(=O)NC1c1cc(Br)c(O)c(OC)c1 (centres undefined) | -1 | 32 | 1 | 0 | 79*
C/C(=N\NC(=O)COc1ccc(C(C)(C)C)cc1)c1ccccc1 | 8 | 5 | 3 | -1 | 10
CC1CC1c1ccc(/C=C(\C#N)C(=O)Nc2ccc(Cl)cc2Cl)o1 (centres undefined) | 5 | 8 | 1 | 1 | 20
COc1cccc(/C=N/NC(=S)Nc2cccnc2)c1 | 58* | 11 | 4 | -1 | 14
O=c1[nH]c2ccccc2cc1CN(Cc1cccnc1)S(=O)(=O)c1ccc([N+](=O)[O-])cc1 | 1 | 28 | 2 | 0 | 63*
Cc1ccc(S(=O)(=O)N(C)C)cc1NC(=O)COC(=O)/C=C/c1ccc2ccccc2n1 | 9 | 52 | 3 | 0 | 76*
CC(NC(=O)c1cc(-c2ccncc2)nc2ccc(Cl)cc12)C1CCCO1 (centres undefined) | 16 | -7 | 0 | 1 | -8
Cc1ccc(C(=O)Nc2ccc(N3CCN(C(=O)c4cccs4)CC3)cc2)c(Cl)c1 | -3 | 4 | 0 | -1 | 12
Cc1ccc2[nH]c3c(c2c1)CCN1C(=O)OC(C)(C)C31C (centres undefined) | 4 | 0 | -1 | -1 | 35
COc1cc(C(=O)Nc2ccccc2NC(=O)c2cc(OC)c(OC)c(OC)c2)cc(OC)c1OC | 2 | -69* | 3 | 0 | -73
COc1cc(OC)c(OC)cc1/C=N/NC(=S)NCC1CCCO1 (centres undefined) | 24 | -70* | -2 | -2 | -76
CCCOc1ccc(-c2c(=O)n(OCC(=O)OCC)c3ccccc3[n+]2[O-])cc1 | -2 | 34 | 5 | 3 | 56*
O=C(COc1ccccc1)NC(=S)Nc1cccc2cc(O)ccc12 | 14 | 66 | 1 | -1 | 85*
O=[N+]([O-])c1ccc(C=Nc2ccc(Cl)c([N+](=O)[O-])c2)s1 | x | x | 4 | -1 | x
CCN(CC)c1ccc(C(=O)OCC(=O)Nc2ccc3[nH]c(=O)[nH]c3c2)cc1 | 4 | -5 | -1 | 0 | 7
CN(C)c1cccc2cccc(N(C)C)c12 | -1 | 2 | -3 | -1 | 5
Cc1ccc(NC(=O)CN(c2ccccc2F)S(C)(=O)=O)cc1 | 2 | -8 | 2 | 0 | -12
CC1CCN(C(=O)CSc2nc3c(cnn3-c3ccc(Cl)cc3)c(=O)[nH]2)CC1 | 0 | -86* | 2 | 0 | -89
COc1ccc(CN2CCN(Cc3ccccc3F)CC2)cc1OC | -1 | -7 | 0 | 0 | -13
SMILES | AHR act | HSF1 inhib | GAA850 FXN act | NR0B1 inh | HSF-1 act
Cn1c(=N)n(CC(=O)c2ccc(Br)s2)c2ccccc21 | 71* | -26 | 6 | 4 | -35
Cc1ccc(NC(=O)CN2C(=O)N/C(=C/c3ccc4c(c3)OCCO4)C2=O)cc1 | 7 | -4 | 1 | 0 | -12
O=C(c1ccc([N+](=O)[O-])cc1[N+](=O)[O-])n1cnc2ccccc21 | 59* | 4 | 2 | -1 | 2
COc1ccc(C2SCC(C(=O)O)N2C(C)=O)cc1 (centres undefined) | 3 | -1 | 2 | 1 | -17
CCCn1c2c(c(O)c(C(=O)Nc3nc4ccccc4s3)c1=O)CCCC2 | 6 | -4 | -3 | 2 | -20
O=[N+]([O-])c1cccc(N/N=C/c2cccc3ccccc23)c1 | 61* | 1 | 5 | 0 | -3
O=C(CCl)N1c2ccccc2Oc2ccc3ccccc3c21 | x | x | 5 | 2 | x
Cc1cc(N/N=C/c2ccc(O)c(C)c2O)nc(-c2ccccc2O)n1 | 1 | -59* | -9 | -3 | -62
CCCN(CC1CC1)C(=O)CSc1ncnc2sccc12 | 9 | 4 | 1 | -1 | -12
COc1cc2nc(N(C)C)nc(N)c2cc1OC | 65* | -8 | -4 | 0 | 4
COC(=O)C1C(c2ccccc2)NC(=O)NC1(O)C(F)(F)Cl (centres undefined) | 1 | -1 | 1 | 4.7* | 24
O=C(Cc1ccccc1)Nn1c(O)c(/C=C2\C=Nc3ccccc32)sc1=S | 76* | 0 | 3 | 0 | 5
Cc1noc(NS(=O)(=O)c2ccc(NC(=O)c3ccc(N4C(=O)c5ccccc5C4=O)cc3)cc2)c1C | -2 | -5 | 3 | -1 | 9
Cc1cc(C)n(-c2ccc(C(=O)OCC(=O)Nc3ccccc3F)cc2)n1 | -1 | x | 0 | 0 | x
O=C(/C=C/Nc1ccc([N+](=O)[O-])cc1Br)c1cccc2ccccc12 | 9 | 19 | 3 | 2 | 51*
O=c1cc(-c2ccccc2)nc2n1Cc1ccccc1-2 | 111* | 0 | 6 | 0 | -6
O=C1/C(=C2\C(=O)N(Cc3ccc(F)cc3)c3ccccc32)SC(=S)N1CCS(=O)(=O)O | 1 | 4 | 1 | -1 | 4
Cc1ccc(S(=O)(=O)N2Cc3ccccc3CC2C(=O)N(C)C)cc1 (centres undefined) | x | x | 1 | 0 | x
Cn1/c(=N/NC(=O)c2ccccc2F)sc2ccccc21 | 70* | 18 | 5 | 0 | 27
Cc1ccc(C(O)(C(=O)NN(C(=O)c2ccccc2)c2ccccc2)c2ccc(C)cc2)cc1 | 0 | 1 | -4 | 0 | -6
Cc1cc(Br)ccc1NC(=O)CNC(=O)Cc1ccc(S(=O)(=O)N2CCOCC2)s1 | 5 | 2 | 0 | 0 | 15
O=C(CN1CCN(Cc2ccccc2)CC1)Nc1ccc(Br)cc1 | 3 | -11 | 1 | 0 | -26
O=C(CCS(=O)(=O)c1ccccc1)Nc1nc(-c2ccccn2)cs1 | 54* | -24 | -2 | 0 | -39
CCOc1ccc(N2CC(C(=O)N3CCCCC3)CC2=O)cc1 (centres undefined) | 0 | 4 | -1 | -1 | 7
Cc1cnc(CNC(=O)c2ccc3oc(Cc4ccc(Cl)cc4)nc3c2)cn1 | 8 | 14 | 1 | 0 | 29
CCn1cnc2c(NCCc3cccnc3)nc(C#N)nc21 | 71* | x | 1 | -1 | x

Assay outcomes as filed in PubChem BioAssay.
